In PubChem BioAssay:

molecular target: Torsin-1A (Homo sapiens) (UniProt O14656); assay: TOR1A wild-type binding on microarray – cell lysate, small-molecule microarray, lysate, 635/667 nm, primary screen (AID 1149); settings: COS7 hTOR1A-WT lysate, 635 nm fluorescence, higher = more signal
Sequence (O14656 whole entry, looked up): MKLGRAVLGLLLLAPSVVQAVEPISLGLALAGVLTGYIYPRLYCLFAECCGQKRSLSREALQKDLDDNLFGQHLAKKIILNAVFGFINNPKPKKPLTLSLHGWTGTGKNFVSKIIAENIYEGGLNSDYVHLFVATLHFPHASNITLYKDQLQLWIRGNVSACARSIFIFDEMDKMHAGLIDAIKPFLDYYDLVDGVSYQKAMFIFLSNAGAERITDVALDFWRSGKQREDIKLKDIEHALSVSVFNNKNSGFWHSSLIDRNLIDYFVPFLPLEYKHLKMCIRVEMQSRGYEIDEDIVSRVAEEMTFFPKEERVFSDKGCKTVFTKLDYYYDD

Compound | composite z-score
COCCOC(=O)N1C(=O)[C@@]2(c3ccccc31)[C@H](c1ccc(OCCO)cc1)N1[C@H](c3ccccc3)[C@H](c3ccccc3)OC(=O)[C@H]1[C@@H]2C(=O)N1CCc2cc(OC)c(OC)cc2C1 | 0.518
O=C(CS)NCCCCCNC(=O)[C@H]1C[C@H]2C(=O)NCC(=O)N2[C@H]1c1cccc(OCCO)c1 | -0.181
CCCC[C@@H]1C[C@H]1[C@@H](NC(=O)c1cccnc1)c1ccc(Cl)cc1 | -1.57
CCCCCCCCCCC(O)C1C=CC2C(=O)NC(=O)C2N1Nc1ccc(Cl)cc1Cl (stereo unspecified) | -1.76
O=C1O[C@H](c2ccccc2)[C@H](c2ccccc2)N2[C@H]1[C@@H](C(=O)N1CCN(c3ncccn3)CC1)[C@]1(C(=O)Nc3ccc(C#CC4=CCCCC4)cc31)[C@H]2c1ccccc1OCCO | 0.0637
CCCCC(O)C1C=CC2C(=O)N(C)C(=O)C2N1N1CCCCC1 (stereo unspecified) | 0.0748
O=C1OCCC=C[C@H]2OC34C=CCN(c5ccc(Cl)cc5)C(=O)[C@H]3N(CCCO)C(=O)[C@@H]4C12 (stereo partly specified) | -0.531
CO[C@H]1O[C@H](CO)[C@@H](OC(=O)Nc2cccc(F)c2)[C@H](OC(=O)Nc2ccccc2)[C@H]1OC(=O)Nc1ccccc1 | 1.28
C#CCOc1ccc(C[C@@H](C(=O)OC)N(CC#C)[C@@H](/C=C/C2CC2)[C@H](O)Cc2ccccc2)cc1 | -1.18
CCCCCCc1nc(-c2ccc(-c3ccc(Cl)c(Cl)c3)o2)c(C)c2c1[Si](C(C)C)(C(C)C)OC2 | -0.782
COCCOC(=O)N1C(=O)[C@@]2(c3ccccc31)[C@H](C(=O)N1CCCCCCC1)[C@H]1C(=O)O[C@H](c3ccccc3)[C@H](c3ccccc3)N1[C@@H]2c1ccc(OCCO)cc1 | 3.22
COc1ccc([Si](C)(C)[C@H]2[C@H](CCO)O[C@@]3(C(=O)N(Cc4ccccc4)c4ccc(N5CCCCC5=O)cc43)[C@@H]2C)cc1 | 0.23
COCCCNC(=O)[C@@]1(Sc2ccc(C)cc2)CC(=O)N(Cc2ccccc2Cl)[C@@H]1c1ccc(CO)cc1 | 0.607
CO[C@H]1O[C@H](CO)[C@@H](OC(=O)Nc2ccccc2)[C@@H]2OC(=O)[C@@H](Cc3ccc4ccccc4c3)C/C=C/C[C@H](Cc3ccc4ccccc4c3)C(=O)O[C@@H]12 | 0.643
[N-]=[N+]=Nc1ccccc1C[C@]1(C(=O)N2CCCCC2)COC(c2ccc(OCCCO)cc2)=N1 | 0.552
C=C(C(=O)CC[C@H](OC(C)=O)c1ccccc1OCCO)C(C)C | 0.229
COCCOC(=O)N1C(=O)[C@@]2(c3cc(C#CCCO)ccc31)[C@H](c1ccc(OCCO)cc1)N1[C@H](c3ccccc3)[C@H](c3ccccc3)OC(=O)[C@H]1[C@@H]2C(N)=O | 0.271
C=CCC(OC(C)=O)[C@@H]1[C@@H](N(Cc2ccc(-c3ccccc3)cc2)C(=O)Cc2ccc(F)cc2)c2cc(OCCCO)ccc2N1C(=O)c1ccc2ccccc2c1 (stereo partly specified) | -0.287

Compound | composite z-score
COC(=O)[C@@]1(Cc2ccccc2)[C@H]2c3cc(C(=O)N4CCCC4)n(Cc4ccc(O)c(OC)c4)c3C[C@H]2CN1C(=O)c1ccccc1 | -0.0034
CCOC(=O)C1=CC[C@@H](c2ccc(C(F)(F)F)cc2)N(S(=O)(=O)c2ccc(C)cc2)[C@H]1c1ccccc1 | 0.504
O=C(CS)NCCCCCNC(=O)[C@@H]1C[C@@H]2C(=O)NCC(=O)N2[C@@H]1c1cccc(OCCO)c1 | 0.396
C=CCC(OC(C)=O)[C@@H]1[C@@H](N(Cc2ccc(-c3cccc(C(F)(F)F)c3)o2)C(=O)Cc2ccc(OC)cc2)c2cc(OCCCO)ccc2N1C(=O)c1ccc2ccccc2c1 (stereo partly specified) | -2.27
CC=CC(O)C1C=CC2C(=O)N(C)C(=O)C2N1N(c1ccccc1)c1ccccc1 (stereo unspecified) | 2.7
O=C1O[C@@H](c2ccccc2)[C@@H](c2ccccc2)N2[C@@H](c3ccc(OCCO)cc3)[C@]3(C(=O)Nc4ccc(C#CCCO)cc43)[C@@H](C(=O)NC[C@H](O)c3ccccc3)[C@H]12 | 0.458
CC[C@@H]1C=C(C(=O)O)[C@H](c2cccc3ccccc23)N1S(=O)(=O)c1ccc(C)cc1 | 0.224
C[N+](C)(C)CCCCCCNC(=O)[C@H]1C[C@H]2C(=O)N[C@@H](Cc3ccccc3)C(=O)N2[C@H]1c1cccc(OCCO)c1 | 1.12
CCOC(=O)C[C@H]1[C@H](OC(=O)c2ccc(C(=O)c3ccccc3)cc2)[C@@H](NC(=O)Cc2ccc(OC)cc2)c2cc(OCCCO)ccc2N1C(=O)c1ccc2ccccc2n1 | -0.202
CC(C)(C)OC(=O)CC[C@]1(C(=O)NCCN2CCOCC2)COC(c2ccc(OCCCO)cc2)=N1 | 0.717
COc1ccc(C(=O)Nc2cccc(CN3C(=O)[C@]4(O[C@H](CCn5cc(CCO)nn5)[C@@H]([Si](C)(C)c5ccc(OC)cc5)[C@@H]4C)c4ccccc43)c2)cc1 | 0.188
COc1ccc(CCNC(=O)[C@@]2(c3ccc([N+](=O)[O-])cc3)CC(=O)N(CC34CC5CC(CC(C5)C3)C4)[C@@H]2c2ccc(CO)cc2I)cc1 | 0.292
COc1ccc([C@H]2OC[C@@H]3CCC(=O)N32)cc1 | 1.08
O=C1O[C@@H](c2ccccc2)[C@@H](c2ccccc2)N2[C@@H](c3ccccc3OCCO)[C@]3(C(=O)Nc4ccccc43)[C@@H](C(=O)O)[C@H]12 | 0.332
CCOc1cc(C(O)C2C=CC3C(=O)N(c4ccccc4)C(=O)C3N2Nc2ccc(C(C)C)cc2)ccc1O (stereo unspecified) | 0.159
O=C1OCC=C[C@H]2OC34C=CCN(Cn5nnc6ccccc65)C(=O)[C@H]3N(CCCCCO)C(=O)[C@@H]4[C@@H]12 (stereo partly specified) | -0.884
COC(=O)C(CC#Cc1ccc2c(c1)[C@]1(C(=O)N2)[C@H](c2ccc(O)cc2)N2[C@H](c3ccccc3)[C@H](c3ccccc3)OC(=O)[C@H]2[C@@H]1C(=O)N1CCN(c2ncccn2)CC1)C(=O)OC | 0.131
CC[C@@H]1C=C(C(=O)O)[C@H](c2ccc(C)cc2)N1S(=O)(=O)c1ccc(C)cc1 | 0.063
